PubChem BioAssay AID624132 (Broad Institute, 2012)
Among all 1,600 compounds or so, about 1,500 (94%) were called active. So high a share suggests a set chosen from earlier hits. The list is a sample of the results. Measured potencies and affinities stand elsewhere. Results filed as inconclusive are left out.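 How the source made its calls: active means signal drop with fitted half-maximal concentration at most twice the top valid dose for that sample; inconclusive means flat fit between 30 and 70% inhibition, or poor curve fit; inactive means the rest.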

Assay: reduction of Shn3 3'UTR-driven luciferase in osteoblasts – cell-based, Clone20 osteoblasts, firefly luciferase, cherry-picked, dose response (AID 624132)
Conditions: Clone20 osteoblast Shn3 3'UTR firefly luciferase, 24 h; series mostly up to 35 µM; activity change, negative = inhibition: at the top concentration

Activity change, negative = inhibition, inactive:
CC(Cc1cccs1)NC(=O)Nc1ccc(F)cc1 (stereo not given) -3.91%, CCN1C(=O)[C@H]2[C@@H](c3ccc(-c4ccc(OC)cc4)cc3)N3CCC[C@@]3(C(=O)OC)[C@H]2C1=O -16.5%, COc1ccc(N(C)C(=O)c2ccc3snnc3c2)cc1 -3.31%, CC(=O)N1N=C(c2ccccc2)OC1c1ccc([N+](=O)[O-])s1 (stereo not given) -37.6%, Fc1ccccc1N1CCN(Cc2nc(-c3ccccc3)no2)CC1 24.1%, O=C(COC(=O)/C=C/c1ccc(OC(F)F)cc1)Nc1ccc2[nH]c(=O)[nH]c2c1 -5.42%, CCOc1ccc(NS(=O)(=O)c2cc(C(=O)NCCN3CCOCC3)ccc2C)cc1 11.4%, COCc1nn2c(N)c(C#N)cnc2c1-c1ccccc1 11.5%, NC(=O)NC(CC(=O)NCCc1ccccn1)c1ccccc1Cl (stereo not given) 2.62%, CCOC(=O)c1[nH]c(C)c(/C(O)=C2\C(=O)C(=O)N(CCCN3CCOCC3)C2c2cccs2)c1C (stereo not given) 29.2%, Cc1cc(-n2c(C)cc(C(=O)CSc3nncn3C)c2C)no1 21.8%, CSCCC(NC(=O)c1ccccc1)C(=O)OCC(=O)N(C)CCC#N (stereo not given) 5.19% [at 8 µM], COc1ccc(C(=O)OCC(=O)Nc2ccc3[nH]c(=O)[nH]c3c2)cc1 6.22%, Cc1csc(=O)n1CCC(=O)N(C)Cc1c(F)cccc1Cl 6.18%, COc1ccc(C(=O)OCC(=O)Nc2ncc([N+](=O)[O-])s2)cc1OC 21.4%, CCCOc1ccc2oc(=O)c3c(c2c1)CCCN3C(=O)CN1CCN(c2ncccn2)CC1 125%, OC(c1ccccc1)C(O)C(c1ccccc1)N1CCCCC1 (stereo not given) -2.22%, COc1ccc(N2C(=O)C(CC(=O)Nc3ccccc3)N(Cc3ccc(OC)c(OC)c3)C2=O)cc1 (stereo not given) 7.36%, CSc1cccc(NC(=O)N2CCCC(CNS(=O)(=O)Cc3ccccc3)C2)c1 (stereo not given) -20.4%, CCn1cc(CNCc2cn(-c3ccccc3C)nc2-c2ccc(OC)c(F)c2)cn1 -3.08%, CC(C)(C)N(Cc1ccccc1)C(=O)COC(=O)CCc1c[nH]c2ccccc12 -6.52%, Oc1c(C(c2cccs2)N2CCC3(CC2)OCCO3)sc2ncnn12 (stereo not given) -5.82%, COc1ccc(S(=O)(=O)NCCC(=O)OCC(=O)NC2CC2)cc1 79.6%, CC1=NN(c2cccc([N+](=O)[O-])c2)C(=O)C1 4.22%, CN=C1c2cc3cc(OC)ccc3n2CCN1Cc1ccccc1 -18.3%, Cc1noc(C)c1COC(=O)[C@@H](NC(=O)c1ccccc1)C(C)C -11.5%, CCCCC[C@H]1CN(Cc2ccc(OC)cc2)C(=O)[C@@H]1CC(=O)NCc1ccccc1 -56.9%, Cc1ccc(NC(=O)CN(C)C(=O)COc2cc(F)ccc2[N+](=O)[O-])cc1 -9.91%, Cc1cc(C)cc(C(=O)NCC(=O)OCC(=O)NCC(F)(F)F)c1 11.4%, Nc1c(Br)cc2c(c1Br)C(O)c1ccccc1-2 (stereo not given) 27.3%, O=C(CSc1nnc(Nc2ccccc2)s1)NC1CCS(=O)(=O)C1 (stereo not given) 16.4%, CN(C(=O)CSc1nc(-c2cccs2)nc2ccccc12)C1CCS(=O)(=O)C1 (stereo not given) -7.83%, CN(CC(=O)NCc1ccc2c(c1)OCO2)S(=O)(=O)c1ccc(Br)s1 -3.96%, Cn1cccc1Cc1nnc(SCC(=O)NCCc2ccccc2)n1-c1ccc(F)cc1 -16.1%, O=C(NC(NC(=S)Nc1c(Cl)cc(Cl)cc1Cl)C(Cl)(Cl)Cl)OCc1ccccc1 (stereo not given) -68.3%, COc1ccc(-c2nnn(CC(=O)Nc3ccc4c(c3)OCCO4)n2)cc1OC -6.19%, O=C(CSc1nc(C(F)(F)F)cc(=O)[nH]1)N1CCCC1 -20.5%, Cc1nc2ncnn2c(C)c1Cc1cccc(F)c1 -14.1%, CCOC(=O)C1CCN(C(=O)C(C)N(c2ccc(Oc3ccccc3)cc2)S(C)(=O)=O)CC1 (stereo not given) -14.2%, CCOc1ccc(Br)cc1C1=CC(=O)C[C@H](c2ccc(OC)cc2)C1 -22.4%, COc1ccccc1-n1ccnc(SCC(=O)NCc2ccccc2Cl)c1=O -16.1%, Cc1ccc(NC(=O)NCCCN2CCOCC2)cc1 12.6%, Nc1cc(=O)[nH]c(SCC(=O)Nc2cccc([N+](=O)[O-])c2)n1 10.6%, CCOC(=O)C1=C(C)N(CCCC(=O)O)C(=O)NC1c1ccc2ccccc2c1 (stereo not given) 6.64%, CCc1c(O)nc(SCC(=O)Nc2ccccc2)n(-c2ccccc2)c1=O 15.3%, O=C(CN1C(=O)C2CCCCC2C1=O)NC1CCCc2ccccc21 (stereo not given) 8.86%, Cc1cc(Sc2ccc([N+](=O)[O-])cn2)ccc1Br 22%, Cc1ccc(S(=O)(=O)N2CCCCC2)cc1NS(=O)(=O)c1ccccc1F -79.1%, O=c1c2ccccc2c(C=Nc2ccccc2O)c(O)n1-c1nccs1 -5.72%, COc1ccccc1-n1c(SCC(=O)Nc2cc(C)on2)nc2c(c1=O)SCC2 -19.3%, O=S(=O)(c1ccc(Cl)cc1)n1ccc2cccnc21 -26.5%, O=C(NCCCn1ccnc1)C(=O)NCC1OCCCN1S(=O)(=O)c1ccccc1 (stereo not given) 3.7%, O=C(NCCNC(=O)Oc1cccc2ccccc12)Oc1cccc2ccccc12 48.5%, O=C(CSc1nc2ncc(Cl)cc2[nH]1)N1CCOCC1 17.4%, C[C@@H]1CC=C[C@H]2[C@H]1C(=O)N(Cc1ccccc1)[C@H]2c1cccc([N+](=O)[O-])c1 -18.7%, CC(=O)Nc1sc2c(c1-c1nc3ccccc3s1)CCN(C(C)C)C2 -66.9%, COc1cc(C(=O)OCC(=O)NC2CCCCCC2)ccc1OCC(C)C -25.6%, Cc1ccc(NC(=O)C2CCCN(S(=O)(=O)c3c(C)noc3C)C2)cc1 (stereo not given) 59.3%, CCO[C@@H]1OC(C(=O)NC2CC2)=C[C@H](c2coc3ccccc3c2=O)[C@H]1CCCO 0.737%, O=C(Nc1cccc(S(=O)(=O)NC2=NCCC2)c1)C1CC(=O)N(c2ccc3c(c2)OCCO3)C1 (stereo not given) 0.562%, CCOC(=O)CNC(=O)C1(NC(=O)CNC(=O)OCc2ccccc2)CCCC1 38.8%, O=C(NNc1ccccc1)C(=O)NNS(=O)(=O)c1ccc(CCCl)cc1 -0.537%, Cc1ccc(C(=O)N2CCN(C)CC2)cc1S(=O)(=O)N1CCCCCC1 -10.2%, CCN(CC)S(=O)(=O)c1ccc(N(C)Cc2cccc(OC)c2OC)nc1 -35.1%, Cc1cc(C(=O)Cn2cnc3cc(F)ccc3c2=O)c(C)n1C1CC1 -59.4%, COc1ccc(S(=O)(=O)N2CCOCC2)cc1NC(=O)COC(=O)CC1CC2CCC1C2 (stereo not given) -38%, COc1cc(OC)cc(C(=O)OCC(=O)Nc2ccc(F)cc2F)c1 -2.85%, Fc1ccccc1N=C1NN=C(c2ccccc2)CS1 -45%, Nc1nc(=S)[nH]c2c1C1(CCCCC1)Cc1ccccc1-2 15.5%, CCCCCCC#Cc1ccc2c(c1)COc1c3ccccc3nn1-2 57%, O=C1N/C(=C/c2ccc(N3CCOCC3)o2)C(=O)N1c1ccccc1 38.1%, Cc1ccccc1N/C(=N/S(=O)(=O)c1ccccc1)c1ccc(F)cc1 -1.16%, C[C@@H]1CN([C@H](C)CO)C(=O)CCCn2nncc2CO[C@H]1CN(C)S(=O)(=O)c1ccc2c(c1)OCCCO2 -2.03%, C[C@@H]1CN([C@H](C)CO)C(=O)c2cc(Br)cnc2O[C@H]1CN(C)C(=O)Cc1ccncc1 -2.88%, Cc1cc(C)n(-c2cc(-n3nc(C)cc3C)ncn2)n1 -6.51%, OCCNc1nc(Nc2ccc(Cl)cc2)nc(N2CCCC2)n1 -42.6%, COc1c(C)cc(C(=O)C2CCCN(C(=O)c3cccc(-n4cccn4)c3)C2)cc1C (stereo not given) -0.537%, CC1CCN(C(=O)c2ccc(N3C(=O)C4CCC(C)CC4C3=O)cc2)CC1 (stereo not given) 12%, O=C(Cc1ccccc1)NCCS(=O)c1ccc(Cl)cc1 (stereo not given) 12.2%, CSc1nnc(-c2ccco2)n1-c1ccccc1 -27%, CCn1nnc2cc(C(=O)Nc3cc(Cl)ccc3C)ccc21 7.36%, O=C(CSc1nc2[nH]ncc2c(=O)[nH]1)Nc1ccccc1C(F)(F)F 3.2%, CC(C)c1c(O)c2c(n(-c3ccccc3)c1=O)CCCC2 -1.82%, Cc1ccc(C(=O)Nc2ccc3c(c2)C(=O)N(CC2CCCO2)C3=O)cc1 (stereo not given) 43.8%, O=C(CCS(=O)(=O)c1ccccc1)Nc1nc2c(s1)CCCC2 25.6%
